Common to all, as to assay: NCI-60 one-dose screen, 48 h (100 = growth as untreated, 0 = no growth, -100 = all killed)
Holding throughout (settings): 10 µM unless noted

The subject of assay [1] is NCI-H23 lung.
Assay [2] concerns NCI-H226 lung.
Assay [3] concerns NCI-H322M lung.
Assay [4] relates to HOP-62 NSCLC.
For assay [5], the system named is NCI-H460 lung.
Assay [6] deals with HOP-92 NSCLC.
Assay [7] concerns NCI-H522 lung.
The subject of assay [8] is A549/ATCC NSCLC.
For assay [9], the system named is 786-0 renal.
Assay [10] relates to COLO 205 colon.
Assay [11] deals with DU-145 prostate.
Assay [12] deals with K-562 leukemia.
In assay [13] the test system is MALME-3M melanoma.
Assay [14] deals with MDA-MB-231 breast.
The subject of assay [15] is RXF 393 renal.
Assay [16] relates to SF-268 CNS.
Assay [17] concerns SF-295 CNS.
Assay [18] concerns SF-539 CNS.
The test system of assay [19] is UACC-257 melanoma.
In assay [20] the test system is M14 melanoma.

Compounds without any hit were thinned out: in the full panel of roughly 83,000, 20% have a hit.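 Treatment: one concentration, 48 hours, 96-well format. Scoring: percent growth, with anything below 10 considered active.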 A number with no mark means an inactive call. Calls of active or inactive are those of the source.

For the compound `COc1ccc(Cn2cc(C(=O)N=Nc3c(O)[nH]c4ccc(Br)cc34)nn2)cc1`, the growth was 102% in assay [1]; 97.5% in [2]; 102% in assay [3]; 111% in assay [4]; 111% in assay [5]; 114% in assay [6]. The growth is 89.1% in assay [7]; 95.1% in assay [8]; 99.6% in assay [9]; 115% in assay [10]; 93.7% in assay [11]; 88.1% in [12]. The growth in [13] was -89.9% (active); in assay [14] it was 108%; in assay [15] it was 99.8%; in assay [16], 94.1%; in assay [17] it was 95.8%; in [18], 104%. In addition, the figures for the growth in assay [19] and in assay [20] were 102% and 111%, respectively.

In the case of `CCOc1ccc(-c2cc(C3(S(=O)(=O)c4ccc(C)cc4)CC=CC3)on2)cc1`, the growth in assay [1] is 73.2%; in assay [2], 47.7%; in assay [3] it was 96.4%; in assay [4] it was 85.9%; in assay [5], 91.1%; in [6] it was 86.1%. Moreover, the growth in assay [7] was 70.6%; in assay [8] it was 92.8%; in assay [9], 102%; in [10], 95.5%; in [11], 101%; in assay [12], 70.9%. In addition, the growth was 83.6% in assay [13]; 91.8% in assay [14]; 93.6% in assay [15]; 98.6% in [16]; 90% in assay [17]; 98.6% in assay [18]. The growth in [19] was 74.9%; in assay [20], 107%.

`NS(=O)(=O)Oc1cccc(-c2nc3sccn3c2-c2ccccc2)c1`: the growth is 76.2% in assay [1]; 85.4% in assay [2]; 89.7% in assay [3]; 50.2% in assay [4]; 38.9% in [5]; 45.8% in [6]. Moreover, the growth in assay [7] was 61.5%; in assay [8], 52.6%; in assay [9] it was 65.5%; in assay [10], 69.7%; in assay [11], 89.9%; in [12] it was 16.7%. Moreover, the growth was 41.3% in assay [13]; 60.3% in assay [14]; 50% in [15]; 70.1% in assay [16]; 28.8% in [17]; 31.9% in assay [18]. Also, the values for the growth in [19] and in assay [20] were 74.4% and 20.4%, respectively.

Regarding `COC12C=C/C(=C(/C(=O)OCc3ccccn3)C(=O)CCCCCCCCC3(OC)C=C/C(=C(/C(=O)OCc4ccccn4)C(=O)CCCCCCCC1)O3)O2`, the growth was -37.4% (active) in assay [1]; -69.4% (active) in assay [2]; -60% (active) in assay [3]; 20% in assay [4]; -15.5% (active) in assay [5]; -59% (active) in assay [6]. Besides, the growth in assay [7] is -12.9% (active); in assay [8], 9.81% (active); in assay [9] it was -72.5% (active); in assay [10] it was -15.6% (active); in assay [11] it was -24.5% (active); in assay [12] it was -0.106% (active). Moreover, the growth in assay [13] is -60.1% (active); in assay [14] it was 7.85% (active); in assay [15] it was -82.5% (active); in assay [16], -8.87% (active); in assay [17], -25.7% (active); in [18], -28.3% (active). The results for the growth in assay [19] and in assay [20] were 11% and -23.3% (active), respectively.

For the compound `CCCCCCCCNc1ncnc2c1ncn2Cc1nnc2c3ccccc3c(Cl)nn12`, the growth is 59.6% in [1]; 39.9% in assay [2]; 77.8% in [3]; 54.3% in assay [4]; 53.3% in [5]; 3.23% (active) in assay [6]. In addition, the growth is 52.9% in [7]; 73.1% in assay [8]; 47.7% in assay [9]; 65.5% in assay [10]; 49% in [11]; 14.8% in [12]. The growth in [13] was 69.9%; in assay [14], 55.4%; in [15], 36.1%; in assay [16], 35.5%; in [17] it was 61.8%; in assay [18] it was 49.9%. Also, the growth in [19] is 46.9%; in [20], 34.5%.

With `CC(C)(C)n1cc(-c2ccnc(NCCNS(=O)(=O)c3ccc(Br)cc3)c2)c(-c2cccc(O)c2)n1`, the growth was 35.2% in [1]; 45.4% in assay [2]; 62.7% in assay [3]; 61.1% in assay [4]; 1.07% (active) in assay [5]; 18.5% in [6]. In addition, the growth is 16.7% in assay [7]; 28.9% in assay [8]; 21.2% in [9]; -74.9% (active) in assay [10]; 49.8% in assay [11]; 6.18% (active) in [12]. The growth in assay [13] is 20.1%; in assay [14], 38.2%; in [15] it was 26.3%; in assay [16] it was 33.1%; in assay [17], 31.8%; in assay [18], 46.5%. Further, the growth is 36% in assay [19] and 21.9% in [20].

For the compound `CC1(C)CC(=O)C2=C(C1)OC(C(=O)c1ccccc1)C2c1cccc(Oc2ccccc2)c1` (stereo not given), the growth in assay [1] is 48.5%; in assay [2] it was 53.3%; in assay [3], 75.1%; in [4], 66.7%; in assay [5], 51.4%; in assay [6], 13.4%. Also, the growth was 38.2% in [7]; 29.9% in assay [8]; 53.1% in [9]; 38.3% in [10]; 68.1% in assay [11]; 31.7% in assay [12]. For the same compound, the growth in assay [13] was 59.5%; in assay [14] it was 50.4%; in assay [15], 42.8%; in assay [16], 44.6%; in [17], 32.6%; in assay [18] it was 63.9%. In addition, the growth in assay [19] was 45.5%; in [20], 36.8%.

Consider `COc1cccc(C(=O)Nc2cccc(NC(=O)c3ccccn3)c2)c1`, for which the growth in assay [1] was 93.7%; in assay [2], 112%; in assay [3], 98.1%; in assay [4], 102%; in assay [5], 114%; in assay [6], 115%. The growth in assay [7] was 89.8%; in [8], 97.5%; in [9] it was 85.6%; in assay [10], 120%; in assay [11], 109%; in [12] it was 90.5%. Further, the growth was 94.4% in assay [13]; 105% in assay [14]; 115% in assay [15]; 96.9% in [16]; 91.6% in assay [17]; 104% in assay [18]. The growth in assay [19] is 109%; in [20] it was 87.9%.

These data come from PubChem BioAssay (NCI).
